Screen size: about 5,500 compounds; about 2,000 (36%) were called active. Roughly 18% stayed inconclusive and do not appear here. No stated cut-off is given here; in the data, active means normalized growth mostly below about 0.91 (no sharp cut-off); inconclusive means no clear call, values can overlap the other calls; inactive means mostly above about 0.92. The list shows a part of the results.
Assay: chemical genetic growth profiling, strain panel (AID 1159580);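 further: tested at 20 µM; growth read once vehicle control cultures reached saturation at 30 °C; 1 = growth at the plate median or of vehicle wells; lower values mean less growth of the strain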
Conditions: S. cerevisiae deletion strains, growth OD

Measured: normalized growth

N#Cc1c(Cl)c(Cl)c(Cl)c(Cl)c1C#N
active: locus YAR019C, strain CDC15, active compounds read low 0.625 | locus YBL105C, strain PKC1, active compounds read low 0.734 | locus YBR135W, strain CKS1, active compounds read low 0.721 | locus YBR136W, strain MEC1, active compounds read low 0.716 | locus YBR160W, strain CDC28, active compounds read low 0.726 | locus YDL017W, strain CDC7, active compounds read low 0.722 | locus YDL028C, strain MPS1, active compounds read low 0.488 | locus YDL101C, strain DUN1, active compounds read low 0.789 | locus YDL108W, strain KIN28, active compounds read low 0.707 | locus YDL132W, strain cdc53, active compounds read low 0.588 | locus YDL214C, strain PRR2, active compounds read low 0.392 | locus YDR052C, strain DBF4, active compounds read low 0.77 | locus YDR054C, strain cdc34, active compounds read low 0.235 | locus YDR226W, strain ADK1, active compounds read low 0.693 | locus YDR477W, strain SNF1, active compounds read low 0.283 | locus YER123W, strain YCK3, active compounds read low 0.169 | locus YER133W, strain GLC7, active compounds read low 0.227 | locus YFL009W, strain cdc4, active compounds read low 0.685 | locus YFL029C, strain CAK1, active compounds read low 0.639 | locus YFR003C, strain YPI1, active compounds read low 0.634 | locus YFR019W, strain FAB1, active compounds read low 0.315 | locus YFR028C, strain CDC14, active compounds read low 0.66 | locus YGR040W, strain KSS1, active compounds read low 0.352 | locus YGR052W, strain FMP48, active compounds read low 0.382 | locus YGR092W, strain DBF2, active compounds read low 0.135 | locus YHR030C, strain SLT2, active compounds read low 0.23 | locus YHR079C, strain IRE1, active compounds read low 0.17 | locus YHR082C, strain KSP1, active compounds read low 0.412 | locus YHR205W, strain SCH9, active compounds read low 0.071 | locus YIL147C, strain SLN1, active compounds read low 0.555 | locus YJL095W, strain BCK1, active compounds read low 0.284 | locus YJL157C, strain FAR1, active compounds read low 0.318 | locus YJR016C, strain ILV3, active compounds read low 0.587 | locus YJR066W, strain TOR1 (second series), active compounds read low 0.459 | locus YJR066W, strain TOR1, active compounds read low 0.376 | locus YKL048C, strain ELM1, active compounds read low 0.282 | locus YKL067W, strain YNK1, active compounds read low 0.359 | locus YKL101W, strain HSL1, active compounds read low 0.346 | locus YKL193C, strain SDS22, active compounds read low 0.66 | locus YKL203C, strain TOR2, active compounds read low 0.37 | locus YLR113W, strain HOG1, active compounds read low 0.302 | locus YLR133W, strain CKI1, active compounds read low 0.238 | locus YLR403W, strain SFP1, active compounds read low 0.109 | locus YML070W, strain DAK1, active compounds read low 0.291 | locus YMR001C, strain CDC5, active compounds read low 0.673 | locus YMR205C, strain PFK2 (second series), active compounds read low 0.159 | locus YMR277W, strain FCP1, active compounds read low 0.594 | locus YNL006W, strain LST8, active compounds read low 0.574 | locus YNL020C, strain ARK1, active compounds read low 0.191 | locus YNL161W, strain CBK1, active compounds read low 0.704 | locus YNL183C, strain NPR1, active compounds read low 0.241 | locus YNL207W, strain RIO2, active compounds read low 0.666 | locus YNL222W, strain SSU72, active compounds read low 0.653 | locus YNL307C, strain MCK1 (second series), active compounds read low 0.162 | locus YOL078W, strain AVO1, active compounds read low 0.652 | locus YOL136C, strain PFK27, active compounds read low 0.26 | locus YOR061W, strain CKA2, active compounds read low 0.141 | locus YOR119C, strain RIO1, active compounds read low 0.37 | locus YOR231W, strain MKK1, active compounds read low 0.285 | locus YOR329C, strain SCD5, active compounds read low 0.701 | locus YPL031C, strain PHO85, active compounds read low 0.219 | locus YPL153C, strain RAD53, active compounds read low 0.158 | locus YPL204W, strain HRR25, active compounds read low 0.214 | locus YPL209C, strain IPL1, active compounds read low 0.711 | locus YPL256C, strain CLN2, active compounds read low 0.492 | locus YPR025C, strain CCL1, active compounds read low 0.728 | locus YPR106W, strain ISR1, active compounds read low 0.851 | locus YPR111W, strain DBF20, active compounds read low 0.756 | strain NNK1, active compounds read low 0.747 | strain TSCII, active compounds read low 0.661
